About 720 (0.36%) of roughly 200,000 compounds were called active. Roughly 8% stayed inconclusive and do not appear here. Calls come from the whole dose curve; as a rule, active = well fitted activation curve with a large enough effect; inconclusive = small, poorly fitted or top-dose-only effect, or effect the other way, or another doubt; inactive = flat fitted curve, though single readings scatter. The list shows a part of the results.
target: Lysosomal alpha-glucosidase (Homo sapiens) (UniProt P10253); assay: qHTS Assay for Activators of Human alpha-Glucosidase as a Potential Chaperone Treatment of Pompe Disease; conditions: purified enzyme, 4-MU-alpha-glucoside fluorescence, 20 min; series mostly up to 76.9 µM; note: nearly all actives have a fitted effect of over 80% in size
Summary of the method: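 Fluorogenic assay, 4 nM enzyme, 400 uM 4-methylumbelliferyl-[…], pH 5.0 citrate/phosphate buffer with 0.005% Tween-20, compounds up to 77 uM, 20 min at room temperature. NaOH/glycine stop, Ex 365/Em 440 nm; AC50 from Hill fits.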
Potency is the fitted concentration of half-maximal effect.

Potency, active:
CCCCCCc1cc2cc(S(=O)(=O)c3ccc(F)cc3)c(=O)oc2cc1O 31.6 µM, O=c1[nH]c(=O)n(Cc2ccccc2)c2nc(-c3ccco3)cc(C(F)(F)F)c12 31.6 µM, O=c1c(-c2nnc(SCc3ccc(Cl)c(Cl)c3)o2)cccn1Cc1ccccc1 35.5 µM, O=c1c(-c2nnc(SCc3ccc(Cl)cc3Cl)o2)cccn1Cc1ccccc1 35.5 µM, N#Cc1cc2c(=O)n3ccccc3nc2n(CCCN2CCOCC2)c1=O 35.5 µM, Fc1ccccc1N1CC(c2ccccc2)C(c2cccs2)=N1 (stereo unspecified) 35.5 µM, CCCCn1c(=O)[nH]c(=O)c2c(C(=O)OCC)cc(-c3cccs3)nc21 35.5 µM, Cc1cc(=O)oc2c(CN3CCCCC3)c(O)c(Cl)cc12 31.6 µM, Cc1[nH]nc2c1-c1nc3ccccc3nc1C(C)(C)C2 28.2 µM, COc1ccc2c(c1)c1ncn(Cc3ccco3)c(=O)c1n2C 35.5 µM, CC1OC(Oc2ccc3ccc(=O)oc3c2-c2c(O)ccc3cc(Oc4ccc5ccc(=O)oc5c4)c(=O)oc23)C(O)C(O)C1O (stereo unspecified) 39.8 µM, O=c1oc2c(CN3CCOCC3)c(O)ccc2c2c1CCCC2 35.5 µM, Fc1ccc(N2N=C(c3cccs3)CC2c2ccccc2)cc1 (stereo unspecified) 31.6 µM, C=CCNC(=O)c1c(N)n(-c2cccc(S(N)(=O)=O)c2)c2nc3ccccc3nc12 25.1 µM, COCCn1c(=O)[nH]c(=O)c2c(C(F)(F)F)cc(-c3cccs3)nc21 28.2 µM, CCCCC1(C)Nc2ccccc2-c2nc3ccccc3n21 (stereo unspecified) 35.5 µM, CCCCCCc1cc2cc(C(=O)NCc3ccccc3)c(=N)oc2cc1O 35.5 µM, CCOC(=O)C1=CN(C)C=C(C(=O)OCC)C1c1ccsc1 31.6 µM, Cc1cc(=O)oc2c(CN3CC(C)OC(C)C3)c(O)c(Cl)cc12 (stereo unspecified) 10 µM, Nc1nc2nc(-c3ccc(F)cc3)cc(C(F)(F)F)n2n1 25.1 µM, N#Cc1ccc2c(c1)nc1ccccn12 35.5 µM, COC(=O)c1nc2nc(-c3cccs3)cc(C(F)(F)F)n2n1 35.5 µM, O=C(NCc1cccs1)c1cc2c(s1)-c1ccccc1OC2 39.8 µM, CN(C)CCNC(=O)c1cc2c(s1)-c1ccccc1OC2 6.31 µM, COC(=O)c1ccc(-c2ncc(-c3cccc4ccccc34)o2)cc1 28.2 µM, Cc1cc(-c2ccc(C(=O)O)s2)cnc1N 28.2 µM, O=C(COC(=O)c1ccccc1Nc1ccccc1)NCc1ccccc1Cl 28.2 µM, CCCCNS(=O)(=O)c1ccc2nc(-c3cccs3)cc(C(=O)NCC(OC)OC)c2c1 25.1 µM, COc1cc2cc(C(N)=O)c(N)nc2cc1OC 35.5 µM, COc1ccccc1N1CCN(C(=O)c2c(-c3ccccc3)noc2C)CC1 35.5 µM, CCNC(=O)/C(C#N)=C/c1c(N2CCOCC2)nc2ccccn2c1=O 28.2 µM, O=c1cc(CN2CCN(S(=O)(=O)c3ccc4c(c3)OCCO4)CC2)c2ccc(O)cc2o1 28.2 µM, O=c1cc(CN2CCN(S(=O)(=O)/C=C/c3ccccc3)CC2)c2ccc(O)cc2o1 35.5 µM, O=c1[nH]c(=O)c2nc(-c3ccc(Cl)cc3)cnc2[nH]1 28.2 µM, c1ccc(CN2c3ccccc3-c3nc4ccccc4n3C2c2ccccn2)cc1 (stereo unspecified) 28.2 µM, CCN1c2ccccc2-c2nc3ccccc3n2C1c1ccccn1 (stereo unspecified) 31.6 µM, COCC(=O)Nc1ccc(-c2cn3cccnc3n2)cc1 35.5 µM, CCOCC(=O)Nc1ccc(-c2cn3cccnc3n2)cc1 35.5 µM, CC(=O)Nc1ccc(-c2cn3cccnc3n2)cc1 28.2 µM, CCOCC(=O)Nc1cc(-c2cn3cccnc3n2)ccc1C 35.5 µM, CCCCCC(=O)Nc1ccc(-c2cn3cccnc3n2)cc1 35.5 µM, Cc1onc(-c2ccccc2Cl)c1C(=O)Nc1ccc(-c2cn3cccnc3n2)cc1 35.5 µM, Cc1onc(-c2ccccc2Cl)c1C(=O)Nc1cccc(-c2nc3ncccn3c2C)c1 35.5 µM, CC(C)(O[C@@H]1O[C@H](CO)[C@@H](O)[C@H](O)[C@H]1O)[C@H]1Cc2cc3ccc(=O)oc3cc2O1 35.5 µM, O=C(Oc1cc2oc(=O)c3c(c2cc1Cl)CCCC3)c1ccco1 10 µM, O=C(Oc1ccc2c3c(c(=O)oc2c1)CCCC3)c1ccco1 35.5 µM, O=C(Oc1ccc2c3c(c(=O)oc2c1)CCC3)c1ccco1 35.5 µM, CC(C)c1cc(NCC2CCCO2)n2c(nc3ccccc32)c1C#N (stereo unspecified) 35.5 µM, CCCc1cc(NCC2CCCO2)n2c(nc3ccccc32)c1C#N (stereo unspecified) 35.5 µM, CCN1CCN(CCCNC(=O)c2cc3cc4ccc(OC)cc4nc3o2)CC1 35.5 µM, COc1ccc2cc3cc(C(=O)NCCCN4CCOCC4)oc3nc2c1 35.5 µM, CCCSc1nc2sc3c(c2c(=O)[nH]1)CCN(Cc1ccccc1)C3 31.6 µM, COC(=O)c1sc2cnccc2c1N 35.5 µM, COC(=O)c1sc2ccccc2c1N 39.8 µM, COC(=O)c1ccncc1N 35.5 µM, Cc1ccc(S(=O)(=O)c2c(N)n(CCCO)c3nc4ccccc4nc23)cc1 35.5 µM, Cc1cccc(S(=O)(=O)c2c(N)n(-c3ccccc3)c3nc4ccccc4nc23)c1 35.5 µM, Cc1ccc(-n2c(N)c(S(=O)(=O)c3ccccc3)c3nc4ccccc4nc32)cc1 25.1 µM, Cc1ccc(S(=O)(=O)c2c(N)n(CC3CCOC3)c3nc4ccccc4nc23)cc1 (stereo unspecified) 35.5 µM, Nc1c(S(=O)(=O)c2ccccc2)c2nc3ccccc3nc2n1C1CC1 28.2 µM, Cc1ccc(S(=O)(=O)c2c(N)n(C)c3nc4ccccc4nc23)cc1 25.1 µM, Nc1c(S(=O)(=O)c2ccccc2)c2nc3ccccc3nc2n1CCN1CCOCC1 39.8 µM, Nc1c(S(=O)(=O)c2ccccc2)c2nc3ccccc3nc2n1Cc1ccco1 28.2 µM, Cc1cccn2c(=O)c3cc(C#N)c(=NC(=O)c4ccncc4)n(CCCOC(C)C)c3nc12 35.5 µM, COCCCn1c(=NC(=O)c2ccccc2)c(C#N)cc2c(=O)n3cccc(C)c3nc21 39.8 µM, COCCCn1c(=NC(=O)c2ccncc2)c(C#N)cc2c(=O)n3cccc(C)c3nc21 35.5 µM, CCC12OC(=N)C(C#N)(C1C)C(C#N)(C#N)C(c1ccccc1)O2 (stereo unspecified) 39.8 µM, CCC1OC2(C)OC(=N)C1(C#N)C(C#N)(C#N)C2c1ccccc1 (stereo unspecified) 35.5 µM, CC(=O)Nc1ccc(S(=O)(=O)C(C#N)c2nc3ccccc3nc2NCCO)cc1 (stereo unspecified) 35.5 µM, CC(=O)Nc1ccc(S(=O)(=O)C(C#N)c2nc3ccccc3nc2NCCCO)cc1 (stereo unspecified) 31.6 µM, Cc1ccc(S(=O)(=O)NC(C(=O)Oc2ccc3c(C)c(Cl)c(=O)oc3c2)c2ccccc2)cc1 (stereo unspecified) 28.2 µM, Cc1ccc(S(=O)(=O)NC(C(=O)Oc2cc3oc(=O)cc(C)c3cc2Cl)C(C)C)cc1 (stereo unspecified) 31.6 µM, Cc1ccc(S(=O)(=O)NC(C(=O)Oc2ccc3ccc(=O)oc3c2)c2ccccc2)cc1 (stereo unspecified) 35.5 µM, O=C(Oc1ccc2ccc(=O)oc2c1)C1CCCCC1 35.5 µM, CC(NC(=O)OC(C)(C)C)C(=O)Oc1ccc2ccc(=O)oc2c1 (stereo unspecified) 31.6 µM, CC(C)(C)OC(=O)NCCC(=O)Oc1ccc2ccc(=O)oc2c1 35.5 µM, Cc1c(CCC(=O)O)c(=O)oc2cc(O)ccc12 35.5 µM, CCOC(=O)CCc1c(C)c2ccc(O)cc2oc1=O 35.5 µM, Cc1ccccc1C(=O)N=c1c(C#N)cc2c(=O)n3cccc(C)c3nc2n1Cc1ccco1 35.5 µM, Cc1cccc(C(=O)N=c2c(C#N)cc3c(=O)n4cccc(C)c4nc3n2Cc2ccco2)c1 35.5 µM, Fc1ccc(N2N=C(c3cccs3)CC2c2ccco2)c(F)c1 (stereo unspecified) 31.6 µM, Clc1ccc(N2N=C(c3cccs3)CC2c2ccco2)cc1 (stereo unspecified) 35.5 µM, O=c1oc2ccccc2c2c1SC(C(F)(F)F)C2 (stereo unspecified) 31.6 µM, NS(=O)(=O)c1ccc(N2N=C(c3ccccc3)CC2c2ccccc2)cc1 (stereo unspecified) 31.6 µM, COc1ccc(C2CC(c3ccccc3)=NN2c2ccc(Cl)c(C(=O)O)c2)cc1 (stereo unspecified) 28.2 µM, O=S(=O)(O)c1ccc(N2N=C(c3ccccc3)CC2c2ccccc2)cc1 (stereo unspecified) 35.5 µM, NS(=O)(=O)c1ccc(N2N=C(c3ccc(Br)cc3)CC2c2ccc(F)cc2)cc1 (stereo unspecified) 31.6 µM, NS(=O)(=O)c1ccc(N2N=C(c3ccccc3)CC2c2ccc(F)cc2)cc1 (stereo unspecified) 31.6 µM, NS(=O)(=O)c1ccc(N2N=C(c3ccccc3)CC2c2cccc(F)c2)cc1 (stereo unspecified) 35.5 µM, CCc1ccc(C2=NN(c3ccc(S(N)(=O)=O)cc3)C(c3ccc(F)cc3)C2)cc1 (stereo unspecified) 31.6 µM, COc1ccc(C2CC(c3ccccc3)=NN2c2ccc(S(N)(=O)=O)cc2)cc1OC (stereo unspecified) 31.6 µM
